Experimental findings from PubChem BioAssay AID2284387 (EPA ToxCast) are described below.

Inconclusive results are not listed. The source made the active and inactive calls. The calls were made as follows: active = hit-call score of the fitted dose curve at least 0.9, where 1 is the maximum; inconclusive = response in the unintended direction; inactive = score below 0.9.

human Peroxisome Proliferator-activated Receptor delta (PPARd) Agonism, conducted at France lab site, PPARD (gene 5467), sequence (Q03181 whole entry, looked up): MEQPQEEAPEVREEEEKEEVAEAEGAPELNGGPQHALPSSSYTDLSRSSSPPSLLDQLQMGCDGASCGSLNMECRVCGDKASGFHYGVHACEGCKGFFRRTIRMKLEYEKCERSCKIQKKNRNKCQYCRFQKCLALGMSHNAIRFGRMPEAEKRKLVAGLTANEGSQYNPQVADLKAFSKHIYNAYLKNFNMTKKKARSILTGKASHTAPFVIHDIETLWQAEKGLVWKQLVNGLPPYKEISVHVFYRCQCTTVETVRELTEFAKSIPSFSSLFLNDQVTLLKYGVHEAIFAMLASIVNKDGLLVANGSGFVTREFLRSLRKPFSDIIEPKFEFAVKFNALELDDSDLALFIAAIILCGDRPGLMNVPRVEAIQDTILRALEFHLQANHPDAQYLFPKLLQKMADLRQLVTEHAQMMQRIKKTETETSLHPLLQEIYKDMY

For this assay, the target named is human Peroxisome Proliferator-activated Receptor delta (PPARd) Agonism, conducted at France lab site, PPARD (gene 5467) (UniProt Q03181). The assay can be described thus: ERF_FR_NR_COA_hPPARD: Eurofins (ERF) Nuclear Receptor (NR) Functional Coactivator Assay for human Peroxisome Proliferator-activated Receptor delta (PPARd) Agonism, conducted at France lab site. On the procedure:
ERF_FR_NR_COA_hPPARD is a biochemical, single-readout assay that uses extracted gene-proteins in a cell-free assay. Measurements were taken 2 hours after chemical dosing in a 384-well plate. See PPARdelta Human NHR Functional Agonist Coactivator Assay, Cerep.ERF_FR_NR_COA_hPPARD is an assay component calculated from the ERF_FR_NR_COA_hPPARD assay. It is designed to measure FRET using a type of binding reporter as detected by fluorescence intensity of GW0742 with fluorimetry technology.Data from the assay component ERF_FR_NR_COA_hPPARD was analyzed at the assay endpoint, ERF_FR_NR_COA_hPPARD, in the positive analysis fitting direction relative to DMSO as the negative control and baseline of activity. […]
Histidine-tagged-PPARdelta (Ligand Binding Domain, 1.7 ul/ml proteins) are mixed with 50 nM biotin-tagged-C33 coactivator and 0.4 ug fluorescence acceptor (anti-histidine antibody coupled-beads) in an incubation buffer containing 20 mM Hepes/NaOH (pH 7.4), 80 mM Nacl, 0.08% Tween 20 and 0.8 mM DTT and 0.08% BSA. […] Thereafter, fluorescence donor (streptavidin coupled-beads) is added at a final concentration of 0.4 ug. Following 120 min incubation at 22C, the signal is measured at lambdaex=680 nm and lambdaem=520 and 620 nm using a microplate reader (EnVision, Perkin Elmer). The results are expressed as a percent of the control response to […] nM GW 0742. […]
As for `CC(C)(Oc1ccc(C(=O)c2ccc(Cl)cc2)cc1)C(=O)O`, the outcome was inactive.

Consider `O=C(O)CCC(F)(F)C(F)(F)C(F)(F)F`, for which the result was inactive.
